From PubChem
JMJD2A Tudor inh: qHTS Assay for Inhibitors of JMJD2A-Tudor Domain; 390,000 compounds, 4.4% hits; Potency, µM (top dose mostly 114 µM), without a hit: at the highest dose activity change, negative = inhibition, hits mostly inhibitors; Lysine-specific demethylase 4A (Homo sapiens), O75164; AID 504339, 2011; AlphaScreen JMJD2A-Tudor / H3K4me3 peptide binding; further: on the % scale 0 is the no-effect control and ±100 the full control effect; nearly all actives have a fitted effect of over 50% in size
HP1b chromo inh: HTS for Inhibitors of HP1-beta Chromodomain Interactions with Methylated Histone Tails | Chromobox protein homolog 1 (Homo sapiens), P83916 | AlphaScreen HP1-beta / biotin-H3K9me3 peptide binding | Potency, µM (doses to about 114 µM), for inactives: at the top dose activity change, negative = inhibition, actives largely listed as inhibitors | 390,000 compounds, 0.56% hits | AID 540317, 2011; further: nearly all actives have a fitted effect of over 70% in size
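HP1-beta protein (50 nM final) preincubated 30 min at room temperature with biotinylated H3(1-18)K9me3 peptide (50 nM) in PBS pH 7.4, 0.01% Tween-20, then compound added for 30 min. AlphaScreen streptavidin donor/nickel chelate acceptor beads (10 ug/mL final), 30 min dark, luminescence read.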
G9a block: qHTS Assay for Inhibitors of Histone Lysine Methyltransferase G9a; Potency, µM (highest dose often 102 µM), without a hit: at the highest dose activity, negative = inhibition, actives largely listed as inhibitors; 350,000 compounds, 8.8% hits; G9a H3K9 monomethylation, AlphaScreen, 2 h; Histone-lysine N-methyltransferase EHMT2 (Homo sapiens), Q96KQ7; AID 504332, 2011; further: on the % scale 0 is the no-effect control and ±100 the full control effect; nearly all actives have a fitted effect of over 75% in size
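Chemiluminescent proximity detection of H3K9 monomethylation, read after 10 min bead incubation in the dark. Reaction: 20 nM G9a, 500 nM biotin-H3K9 peptide, 20 uM SAM cofactor, 2 h, room temperature, following 15 min enzyme-compound preincubation.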
Sfp inh: qHTS Assay for Inhibitors of Bacillus subtilis Sfp phosphopantetheinyl transferase (PPTase); Biochemical Sfp PPTase activity, qHTS; Potency, µM, for the others: largest response in the series, negative = inhibition, hits mostly inhibitors; 310,000 compounds, 3.5% hits;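 further: the enzyme is Sfp with the accession as filed and its product quenches rhodamine fluorescence; 0% = enzyme reaction without inhibitor and -100% = no enzyme wells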
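Buffer: 50 mM Hepes-Na pH 7.6, 10 mM MgCl2, 0.01% Nonidet P-40, 0.01% BSA. Enzyme 15 nM, pre-exposed to compound 15 min; substrates then added and fluorescence change tracked over 30 min.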
BAZ2B block: qHTS Assay for Inhibitors of BAZ2B; 360,000 compounds, 4.4% hits; Potency, µM (series often up to 114 µM), for inactives: top-dose activity change, negative = inhibition, usual class: inhibitors; Bromodomain adjacent to zinc finger domain protein 2B (Homo sapiens), Q9UIF8; AlphaScreen BAZ2B-H3K14Ac peptide displacement; further: on the % scale 0 is the no-effect control and ±100 the full control effect; nearly all actives have a fitted effect of over 60% in size
Target sequence (Q9UIF8 whole entry, looked up, the tested form may be a part): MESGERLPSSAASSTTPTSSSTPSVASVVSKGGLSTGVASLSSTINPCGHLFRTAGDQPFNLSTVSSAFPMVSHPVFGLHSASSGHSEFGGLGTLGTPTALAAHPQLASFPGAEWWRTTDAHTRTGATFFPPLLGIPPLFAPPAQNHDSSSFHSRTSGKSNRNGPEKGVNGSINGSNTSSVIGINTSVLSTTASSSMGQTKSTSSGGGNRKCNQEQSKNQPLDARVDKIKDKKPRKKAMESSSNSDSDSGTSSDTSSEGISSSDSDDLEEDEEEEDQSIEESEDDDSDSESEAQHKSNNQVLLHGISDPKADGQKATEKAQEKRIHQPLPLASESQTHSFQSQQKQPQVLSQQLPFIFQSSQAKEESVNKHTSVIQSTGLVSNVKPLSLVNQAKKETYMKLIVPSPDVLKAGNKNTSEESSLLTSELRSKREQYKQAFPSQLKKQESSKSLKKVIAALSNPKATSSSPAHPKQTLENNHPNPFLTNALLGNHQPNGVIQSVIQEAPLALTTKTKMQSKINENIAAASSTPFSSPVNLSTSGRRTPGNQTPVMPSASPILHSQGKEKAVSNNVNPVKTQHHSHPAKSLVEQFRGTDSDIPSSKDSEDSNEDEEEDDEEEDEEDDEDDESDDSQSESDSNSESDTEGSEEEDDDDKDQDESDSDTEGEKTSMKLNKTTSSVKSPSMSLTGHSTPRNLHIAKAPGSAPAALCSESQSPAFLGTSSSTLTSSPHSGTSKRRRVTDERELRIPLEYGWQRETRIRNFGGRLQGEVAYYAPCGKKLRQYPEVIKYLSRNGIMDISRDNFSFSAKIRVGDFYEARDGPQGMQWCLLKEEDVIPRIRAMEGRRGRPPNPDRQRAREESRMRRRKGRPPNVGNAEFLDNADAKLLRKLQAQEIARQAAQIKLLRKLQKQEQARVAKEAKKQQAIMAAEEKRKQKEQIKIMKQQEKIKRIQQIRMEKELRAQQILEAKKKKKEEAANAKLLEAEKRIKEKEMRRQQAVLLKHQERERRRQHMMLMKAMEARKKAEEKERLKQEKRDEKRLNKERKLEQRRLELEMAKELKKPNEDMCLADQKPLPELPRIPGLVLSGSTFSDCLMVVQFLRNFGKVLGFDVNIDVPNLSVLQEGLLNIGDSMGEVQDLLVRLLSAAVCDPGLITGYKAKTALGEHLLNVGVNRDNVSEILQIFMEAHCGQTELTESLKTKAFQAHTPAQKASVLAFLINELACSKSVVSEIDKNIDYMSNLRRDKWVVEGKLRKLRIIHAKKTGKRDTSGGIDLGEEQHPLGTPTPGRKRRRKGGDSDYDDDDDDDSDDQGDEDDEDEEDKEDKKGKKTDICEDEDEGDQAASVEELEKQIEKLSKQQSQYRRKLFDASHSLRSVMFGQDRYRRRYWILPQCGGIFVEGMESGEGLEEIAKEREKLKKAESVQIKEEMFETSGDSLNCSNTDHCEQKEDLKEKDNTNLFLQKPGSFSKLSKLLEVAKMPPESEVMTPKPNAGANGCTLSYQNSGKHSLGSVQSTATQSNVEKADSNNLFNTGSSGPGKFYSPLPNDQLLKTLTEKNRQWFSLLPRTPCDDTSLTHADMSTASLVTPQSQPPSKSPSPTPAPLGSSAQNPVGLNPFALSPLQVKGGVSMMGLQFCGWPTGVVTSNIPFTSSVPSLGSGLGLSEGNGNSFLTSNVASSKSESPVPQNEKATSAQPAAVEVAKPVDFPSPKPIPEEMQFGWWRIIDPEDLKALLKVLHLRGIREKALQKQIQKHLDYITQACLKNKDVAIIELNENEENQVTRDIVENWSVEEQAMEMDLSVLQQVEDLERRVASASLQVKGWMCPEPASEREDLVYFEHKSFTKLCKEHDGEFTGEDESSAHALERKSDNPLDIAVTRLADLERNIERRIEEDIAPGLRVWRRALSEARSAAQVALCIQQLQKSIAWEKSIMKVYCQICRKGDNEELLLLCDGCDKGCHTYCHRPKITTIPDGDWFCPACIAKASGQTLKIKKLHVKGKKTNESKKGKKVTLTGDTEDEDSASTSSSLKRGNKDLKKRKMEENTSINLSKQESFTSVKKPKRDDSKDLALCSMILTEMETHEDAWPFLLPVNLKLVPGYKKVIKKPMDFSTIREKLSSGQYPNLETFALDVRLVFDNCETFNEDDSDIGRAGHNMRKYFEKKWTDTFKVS
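Multi-concentration screen (max 110 uM) measuring displacement of acetylated histone H3 peptide from BAZ2B by AlphaScreen, using 50 nM protein, 50 nM peptide and 10 ug/mL streptavidin donor plus Ni-chelate acceptor beads.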
Active calls of the source: *; ? = inconclusive; nt = not tested or not shown; [ ] = dose if it differs, or a comment. Rows were chosen to be rich in hits. Some 12% of all compounds tested hit in one or more screens of this group. The call rests on the fitted dose curve; in most records, active means well fitted curve in the direction sought with a large enough effect; inconclusive means small, poorly fitted or top-dose-only effect, or another doubt; inactive means no such curve, though single readings can be large; an effect the other way counts as inactive or inconclusive. Potency means the concentration at half of the fitted maximal effect.

SMILES	JMJD2A Tudor inh	HP1b chromo inh	G9a block	Sfp inh	BAZ2B block
CCC1(C)Cc2c(sc3nc(NN)n(C)c(=O)c23)CO1 (centres undefined)	-13%	1%	45µM*	-2%	15%
CCC(c1nnnn1Cc1ccco1)N(Cc1cc2cc(C)cc(C)c2[nH]c1=O)CC1CCCO1 (centres undefined)	-21%[11.4 µM]	?	?	22µM*	?
O=C(NC1CCCCCC1)c1c2c(nc3ccccc13)CCN(Cc1ccccc1)C2	-10%	28%	1.4µM*	4%	-5%
COc1ccc(N(CC(=O)NCc2ccco2)S(=O)(=O)c2ccc(C)cc2)cc1OC	-19%	13%	20%	0%	4%
COC/C=C/C1=CC2=CC(=O)C(C)(OC(=O)c3cnc4ccccc4n3)C(=O)C2=CN1C1CCCCC1 (centres undefined)	nt	nt	40µM*	-15%	?
CCOC(=O)CC(C)(C)/C(C)=N/Nc1ccc([N+](=O)[O-])cc1[N+](=O)[O-]	?	14µM*	8.9µM*	1%	7.1µM*
C#CCOCCOCCOCCNc1nc(N2CCN(C(=O)CCCCCCCCCCNC(=O)[C@H](CCCCN)n3cc(CCO)nn3)CC2)nc(N2CCN(C(=O)CCCCCCCCCCNC(=O)[C@H](CCCCN)n3cc(CCCC(=O)O)nn3)CC2)n1	-35%	15%	-7%[2.33 µM]	nt	-27%
Cc1c(P(=S)(c2ccccc2)c2ccccc2)c2ccccc2n1C(=O)NCc1ccccc1	-18%	nt	nt	nt	nt
O=C(NC(c1ccc(Cl)cc1)c1cc(Cl)c2cccnc2c1O)c1cccnc1 (centres undefined)	-21%	32%	11%[59 µM]	6%	3%
O=C(NCCc1ccccc1)C1CC(=O)N(C2CCCC2)C1 (centres undefined)	-7%	16%[57 µM]	1%	12%	1%[57.1 µM]
CN1C(=O)Nc2cccc3cccc1c23	-6%	17%	-14%	-5%	-20%
COc1ccc(C2CC(c3ccccc3C)n3nc(N)nc3N2)cc1 (centres undefined)	-34%	-12%	?	19%	?
CCOc1ccc(-n2c(=O)c3c4c(sc3n(CC(=O)NCc3ccco3)c2=O)CCC4)cc1	-4%	28%	-10%[2.33 µM]	-18%	5%
Clc1cccc(CN2CCCCCC2)c1	40µM*	-37%	11µM*	0%	?
COc1ccc2c(c1)C(c1cccs1)=NNC(c1ccncc1)=N2	?	-8%	nt	-5%	?
C#CCOCCOCCOCCNc1nc(N2CCN(C(=O)Cn3cc(CCO)nn3)CC2)nc(N2CCN(C(=O)Cn3cc(CC(C)O)nn3)CC2)n1 (centres undefined)	-8%	44%	nt	nt	nt
COc1ccc(NC(=O)c2ccc3c(c2)nnn3C2CCCC2)cc1Cl	-13%	41%	-36%[59 µM]	nt	-16%
CCOC(=O)c1cccc(C2=CC(=O)C[C@H](c3ccc(OC)cc3)C2)c1	0%	39%	19%[2.33 µM]	nt	3%
COc1cccc(NC(=O)CSc2nnc(-c3ccco3)c(-c3ccco3)n2)c1	45µM*	?	2.8µM*	10µM*	50µM*
COc1cccc(C(=O)NC(c2ccccc2)C2CCCC2)c1 (centres undefined)	22µM*	1%	3%	14%	1%
O=C(O)c1cc(S(=O)(=O)NC(Cc2c[nH]c3ccccc23)C(=O)O)ccc1Cl (centres undefined)	-11%	39%	45µM*	-16%	-36%
CN(C)S(=O)(=O)c1ccc(C(=O)Nc2c(C(=O)Nc3ccc(F)cc3)oc3ccccc23)cc1	-10%	29%	-28%[59 µM]	nt	-14%
C=CCNC(=O)C1CC2Cn3c(nc4cc5ccccc5cc43)C2N1C (centres undefined)	-22%	25%	-2%[12.7 µM]	12%	10%
CN(C)/C=N/c1sc2c(c1C(N)=O)CCCC2	-15%	9%	-10%	7%	?
Cc1cc(C)c(C#N)c(SCC(O)COc2ccc(Br)cc2)n1 (centres undefined)	25%	76%	21%	-2%	2%
SMILES	JMJD2A Tudor inh	HP1b chromo inh	G9a block	Sfp inh	BAZ2B block
CCNC(=S)NNc1nc(N2CCCCC2)nc(N2CCOCC2)n1	-8%	-6%	?	11µM*	nt
O=S(=O)(Nc1ccc(-c2cn3c(n2)SCC3)cc1)c1cccs1	-31%	2%	35µM*	5%	-27%
Cn1c(=O)[nH]c(=O)c2c1nc(SCCN1CCCCC1)n2CCCc1ccccc1	?	-10%	8.9µM*	3.5µM*	-31%
CNCCc1cnc(CCC(c2ccccc2)c2ccccc2)[nH]1	nt	nt	10µM*	nt	nt
O=C(c1ccc(Br)cc1)N1CCN(Cc2ccccc2)CC1	-13%	29%	-5%[0.501 µM]	8%	5%
O=C(O)C(c1ccccc1)N1C(=O)/C(=C/c2cccs2)SC1=S (centres undefined)	4µM*	-20%	nt	-13%	-10%
Fc1ccccc1/C=N/Nc1nn[nH]n1	79µM*	29%	20µM*	?	?
CCCCCCCC/C=C\CCCCCCCC(=O)OCC(CO)OC(=O)CCCCCCC/C=C\CCCCCCCC (centres undefined)	nt	nt	-3%[59 µM]	10%	nt
C=CCn1cccc(C(=O)Nc2ccc(N(C)C)cc2)c1=O	?	-21%	13µM*	10%	-27%
NNc1ncnc2sc3c(c12)CCC3	22µM*	-2%	-13%	?	18µM*
Nc1ccccc1SC/C=C/CSc1ccccc1N	-18%	26%	11µM*	-30%	-22%
COc1ccccc1NC(=O)C(OC(=O)CNC(=O)c1ccccc1)c1ccccc1 (centres undefined)	-19%	nt	nt	nt	nt
O=C(COc1ccc2ccccc2c1)N1CCN(C(=O)c2ccco2)CC1	-10%	5%	-37%	-11%	13%
CCN(Cc1ccccc1)C(c1cc2ccc(C)cc2[nH]c1=O)c1nnnn1CCOC (centres undefined)	-3%	15%	35µM*	14%	-31%
CCOc1ccc(S(=O)(=O)Nc2ccccc2C(=O)NCc2ccco2)cc1	-31%	9%	50µM*	?	?
O=[N+]([O-])c1ccc(N2CCOCC2)c(S(=O)(=O)N2CCOCC2)c1	-14%	30%	-34%	19%	nt
CC(C)c1ccc(S(=O)(=O)Nc2ccc(O)c(Sc3ncn[nH]3)c2)cc1	-7%	32%	?	-1%	-23%
Cc1cccc(-n2c(SCC(=O)N3CC(=O)Nc4ccccc43)nc3ccccc3c2=O)c1C	-24%	18%	45µM*	-17%	1%
CC(Nc1nc(Nc2ccc(F)cc2)nc(SCC(N)=O)n1)c1ccccc1 (centres undefined)	-34%	-6%	21%[0.501 µM]	3%	-30%
CCOC(=O)c1ccc(S(=O)(=O)N2CCN(c3nc(-c4cccs4)nc4ccccc34)CC2)cc1	-9%	51%	nt	nt	nt
CCc1ccc(NC(=O)CSc2nc(=O)n(Cc3ccco3)c3c2CCC3)cc1	-8%	13%	-7%[59 µM]	nt	-18%
Cc1ccc(OCC(=O)N(Cc2ccc(Cl)cc2)CC2CCCO2)cc1C (centres undefined)	28%	111%	26%[59 µM]	nt	42%
